Assay results taken from PubChem BioAssay (NCATS).
Results filed as inconclusive are left out. The source made the active and inactive calls. Unless noted, the call rests on the fitted dose curve.

Legend:
[1] = target: Glucocorticoid receptor (Homo sapiens) (UniProt P04150); test: qHTS assay for small molecule agonists of glucocorticoid receptor signaling (AID 588532; active means well fitted curve in the direction sought with a large enough effect in the signal ratio, with a control signal flat; the % refers to the signal ratio;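 further: 100% = dexamethasone at 0.1 µM and 0% = DMSO only wells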); conditions: HeLa MMTV-bla, beta-lactamase ratio, agonist, 18 h; activation: stronger effect = higher value, percent of dexamethasone control, DMSO zero
In short: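 Using MMTV-bla HeLa cells in medium with 1% stripped FBS and 25 mM HEPES, compounds were titrated and incubated overnight-length (18 h). Beta-lactamase cleavage of CCF4 was quantified by dual-emission fluorescence.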

[2] = target: Glucocorticoid receptor (Homo sapiens) (UniProt P04150); test: qHTS assay for small molecule antagonists of glucocorticoid receptor signaling (AID 588533; active means well fitted inhibition curve with a large enough effect in the signal ratio, with a control signal flat, not every such curve was filed as active; the % refers to the signal ratio;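 further: cells stimulated with 2 nM dexamethasone as agonist; on the % scale 0 is the no-effect control and ±100 the full control effect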)
In short: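 Antagonist-mode qHTS: compound titrations added to GRE-bla HeLa cells, then dexamethasone 2 nM final; 18 h, 37 C. CCF4 FRET fluorescence normalized to dexamethasone and DMSO; IC50 from Hill fit.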

[3] = target: Peroxisome proliferator-activated receptor delta (Homo sapiens) (UniProt Q03181); test: qHTS assay for small molecule agonists of peroxisome proliferator-activated receptor delta signaling (AID 588534);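 further: 0% = DMSO basal wells and 100% = positive control agonist at 10 µM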
In short: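 Agonist-mode qHTS; reporter cells, 5 hrs 37 C pre-incubation; compound titration, 18 hrs 37 C; CCF4 dye, 2 hrs RT; fluorescence read. EC50/efficacy via Hill fit.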

[4] = qHTS assay for small molecule antagonists of peroxisome proliferator-activated receptor delta signaling (AID 588535); conditions: HEK293T PPARd-UAS-bla, beta-lactamase FRET ratio, 18 h; 460 nm channel;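 further: cells co-treated with a PPAR-delta agonist as stimulator during compound exposure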
In short: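 Titrations were run on PPAR-delta-UAS-bla HEK293T cells in charcoal/dextran-stripped serum, incubated 18 h at 37 C. CCF4 fluorescence (460/530 nm) after 2 h RT; Hill equation yields IC50 and maximal response.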

[5] = target: Vitamin D3 receptor (Homo sapiens) (UniProt P11473); test: qHTS assay for small molecule antagonists of vitamin D receptor signaling (AID 588541);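 further: receptor activated by calcitriol during compound treatment; series mostly up to about 77 µM; on the % scale 0 is the no-effect control and ±100 the full control effect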
In short: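 Antagonist-mode beta-lactamase reporter assay: HEK293T VDR-UAS-bla cells were exposed to titrated compound alongside 1-alpha,25-dihydroxyvitamin D3 at 3 nM final for 16 h. Values were normalized to the 50 nM agonist control and DMSO basal, with IC50 and efficacy from Hill equation fits.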

[6] = target: Vitamin D3 receptor (Homo sapiens) (UniProt P11473); test: qHTS assay for small molecule agonists of vitamin D receptor signaling (AID 588543);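 further: 0% = DMSO basal and 100% = reference agonist control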
In short: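 qHTS in agonist mode: compound titrations stimulate a VDR-driven β-lactamase reporter in HEK293T cells over 16 h at 37 °C. Response normalized to 50 nM 1α,25-dihydroxyvitamin D3 = 100%, DMSO = 0%; Hill fitting gives EC50 and maximal response.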

[7] = target: Thyroid hormone receptor beta (Homo sapiens) (UniProt P10828); test: qHTS assay for small molecule agonists of thyroid hormone receptor beta signaling (AID 588545);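 further: 0% = DMSO only and 100% = 10 nM T3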
In short: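 Efficacy and EC50 values derive from Hill fits of qHTS titration data, normalized to 10 nM T3 and DMSO-only wells. HEK 293 reporter cells were stimulated for 18 hrs at 37 C, with beta-lactamase activity measured by CCF4 fluorescence.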

[8] = qHTS assay for small molecule antagonists of retinoid X receptor alpha signaling (AID 588546; active means well fitted inhibition curve with a large enough effect in the signal ratio, with a control signal flat, not every such curve was filed as active; the % refers to the signal ratio;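 further: cells stimulated with 9-cis-retinoic acid as agonist; on the % scale 0 is the no-effect control and ±100 the full control effect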); conditions: HEK293T RXRa-UAS-bla, beta-lactamase ratio, antagonist mode; measured here: W530 green channel, cytotoxicity proxy
In short: (§1)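 Beta-lactamase reporter inhibition, read as CCF4 fluorescence ratio (ex 405, em 460/530 nm) after 2 h at RT. HEK293T UAS-bla cells, 2500/well, were stimulated with 9-cis-RA at 500 or 100 nM final alongside test compound for 18 h at 37 C.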

[9] = target: Retinoic acid receptor RXR-alpha (Homo sapiens) (UniProt P19793); test: as above; conditions: HEK293T RXRa-UAS-bla, beta-lactamase ratio, antagonist mode
In short: as §1

[10] = target: Thyroid hormone receptor beta (Homo sapiens) (UniProt P10828); test: qHTS assay for small molecule antagonists of thyroid hormone receptor beta signaling (AID 588547; active means well fitted inhibition curve with a large enough effect in the signal ratio, with a control signal flat, not every such curve was filed as active; the % refers to the signal ratio;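 further: cells stimulated with 0.4 nM T3 agonist during compound exposure; series mostly up to about 77 µM; on the % scale 0 is the no-effect control and ±100 the full control effect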); conditions: TR-UAS-bla HEK293, beta-lactamase ratio, antagonist mode, 18 h
In short: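 Inhibition of T3-driven (0.4nM final) beta-lactamase reporter activity was measured over 0.59 nM to 92 uM compound after 18 h at 37 C. The cells were GripTite HEK293 TR-UAS-bla in charcoal/dextran-stripped serum, with CCF4 ratio read-out and IC50 from Hill fits.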

[11] = qHTS assay for small molecule activators of the p53 signaling pathway (AID 651743; active means well fitted activation curve with a large enough effect in the signal ratio, not every such curve was filed as active; the % refers to the signal ratio; further: series mostly up to about 92 µM; % of control where 0% means no effect); conditions: HCT-116 p53RE-bla, beta-lactamase FRET ratio, 16 h; activation: stronger effect = higher value
In short: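 After 16 hours compound treatment at 37 C, HCT-116 cells stably expressing p53RE-driven beta-lactamase were loaded with LiveBLAzer B/G FRET substrate for 2 hours at room temperature. Fluorescence intensity served as the p53 activation read-out.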

[12] = qHTS assay for small molecule activators of the nuclear factor-kappa B (NF-kB) signaling pathway (AID 651749; active means well fitted activation curve with a large enough effect in the signal ratio; the % refers to the signal ratio; further: series mostly up to about 77 µM; % of control where 0% means no effect); conditions: NF-kB-bla ME-180 cells, beta-lactamase FRET ratio, 16 h; activation: stronger effect = higher value
In short: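 Activation measured after 16 hr compound treatment at 37C, 5% CO2, of 2,000 ME-180 cells/well stably expressing an NF-kB response element–driven beta-lactamase reporter, via FRET-disruption fluorescence.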

[13] = target: Peroxisome proliferator-activated receptor alpha (Homo sapiens) (UniProt Q07869); test: qHTS assay for small molecule agonists of the peroxisome proliferator-activated receptor alpha (PPARalpha) signaling pathway (AID 651778; active means well fitted curve in the direction sought with a large enough effect; an effect the other way counts as inactive or inconclusive; further: potency means the concentration at half of the fitted maximal effect; on max response: % of control where 0% means no effect); conditions: PathHunter PPARalpha complementation, chemiluminescence, 6 h; max response: stronger effect = higher value
In short: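 Chemiluminescence from complemented enzyme reported PPARalpha activation in cells after 6 hr of compound treatment at 37 C. The detection reagent was incubated for 60 min at room temperature, and compounds were scored as agonists.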

[14] = qHTS assay for small molecule agonists of the antioxidant response element (ARE) signaling pathway measured by Nrf2-dependant transcriptional activity (AID 720636; active means well fitted curve in the direction sought with a large enough effect in the repeat runs; an effect the other way counts as inactive or inconclusive;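 further: HepG2 cells with an ARE-driven luciferase reporter; % of control where 0% means no effect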)
In short: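 HepG2 ARE-luc reporter line, 1% dialyzed FBS; 6 hr attachment at 37 C, compound pinned in, 16 hr at 37 C/5% CO2; ONE-Glo, 30 min RT, luminescence read.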

[15] = qHTS assay for small molecule agonists of the antioxidant response element (ARE) signaling pathway measured by Nrf2-dependant transcriptional activity - cell viability counter screen (AID 720653; active means well fitted curve in the direction sought with a large enough effect in the repeat runs; an effect the other way counts as inactive or inconclusive; further: on the % scale 0 is the no-effect control and ±100 the full control effect); conditions: ARE-bla HepG2 viability, CellTiter-Glo ATP luminescence, 16 h; max response: stronger effect = lower value
In short: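 Cytotoxicity counter screen: intracellular ATP quantified by CellTiter-Glo luminescence in the same ARE-bla HepG2 plates, after 16 h compound exposure and a 2 h beta-lactamase substrate step.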

[16] = qHTS assay for cell viability of HEK293 cells (AID 743288; active means well fitted curve in the direction sought with a large enough effect; an effect the other way counts as inactive or inconclusive; further: on the % scale 0 is the no-effect control and ±100 the full control effect; nearly all actives have a fitted effect of over 50% in size); conditions: ATP luminescence (CellTiter-Glo), 18 h; max response: stronger effect = lower value
In short: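 Quantitative high-throughput screen: compounds were pinned onto parental HEK293 cells (2,000 per well) after a minimum 5 h settling at 37 C, incubated 18 h at 37 C, and intracellular ATP measured by luciferase luminescence.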

[17] = qHTS assay for cell viability of the p53RE-bla HCT-116 cell line (AID 743292; active means well fitted curve in the direction sought with a large enough effect; an effect the other way counts as inactive or inconclusive; further: on the % scale 0 is the no-effect control and ±100 the full control effect; nearly all actives have a fitted effect of over 55% in size)
In short: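 Luminescent ATP quantitation (CellTiter-Glo) served as the viability read-out; reagent was added after 16 h compound exposure at 37 C and read after 30 min at room temperature. Cells: p53RE-bla HCT-116, 4,000 per well.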

[18] = target: Retinoic acid receptor RXR-alpha (Homo sapiens) (UniProt P19793); test: qHTS assay for small molecule agonists of retinoid X receptor alpha signaling (AID 588544);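 further: 0% = DMSO basal wells and 100% = reference agonist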
[19] = qHTS assay for environmental chemicals that activate the Aryl hydrocarbon Receptor (AhR) signaling pathway (AID 651777; active means well fitted curve in the direction sought with a large enough effect; an effect the other way counts as inactive or inconclusive; further: % of control where 0% means no effect; nearly all actives have a fitted effect of over 15% in size); conditions: 1A2-DRE human hepatoma cells, luciferase, 24 h; activation: stronger effect = higher value
In short: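 Luminescence read-out: One-Glo added for 30 min at RT after 24 hr compound treatment (37 C, 5% CO2) of human hepatoma cells expressing a DRE/CYP1A2 promoter–luciferase reporter; increased signal indicates AhR activation.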

[20] = target: Nuclear receptor subfamily 1 group I member 2 (Rattus norvegicus) (UniProt Q9R1A7); test: qHTS assay for small molecule activators of the rat pregnane X receptor (rPXR) signaling pathway (AID 651751; call rule not given here; further: 0% is about no effect); conditions: rPXR reporter cells, luciferase (One-Glo), 24 h
Chain of Nuclear receptor subfamily 1 group I member 2 (Rattus norvegicus) (Q9R1A7 whole entry, looked up): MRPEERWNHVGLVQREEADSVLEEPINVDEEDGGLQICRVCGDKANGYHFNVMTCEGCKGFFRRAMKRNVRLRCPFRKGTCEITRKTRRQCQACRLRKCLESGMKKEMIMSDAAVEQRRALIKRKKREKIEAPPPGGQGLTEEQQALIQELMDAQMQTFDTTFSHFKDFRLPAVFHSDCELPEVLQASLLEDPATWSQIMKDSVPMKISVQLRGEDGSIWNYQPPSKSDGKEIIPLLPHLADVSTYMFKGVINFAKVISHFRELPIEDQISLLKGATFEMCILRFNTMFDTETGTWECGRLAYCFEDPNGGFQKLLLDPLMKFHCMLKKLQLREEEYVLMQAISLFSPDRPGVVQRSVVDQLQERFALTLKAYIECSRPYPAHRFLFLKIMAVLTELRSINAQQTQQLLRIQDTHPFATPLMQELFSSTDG

Chain of Glucocorticoid receptor (Homo sapiens) (P04150 whole entry, looked up): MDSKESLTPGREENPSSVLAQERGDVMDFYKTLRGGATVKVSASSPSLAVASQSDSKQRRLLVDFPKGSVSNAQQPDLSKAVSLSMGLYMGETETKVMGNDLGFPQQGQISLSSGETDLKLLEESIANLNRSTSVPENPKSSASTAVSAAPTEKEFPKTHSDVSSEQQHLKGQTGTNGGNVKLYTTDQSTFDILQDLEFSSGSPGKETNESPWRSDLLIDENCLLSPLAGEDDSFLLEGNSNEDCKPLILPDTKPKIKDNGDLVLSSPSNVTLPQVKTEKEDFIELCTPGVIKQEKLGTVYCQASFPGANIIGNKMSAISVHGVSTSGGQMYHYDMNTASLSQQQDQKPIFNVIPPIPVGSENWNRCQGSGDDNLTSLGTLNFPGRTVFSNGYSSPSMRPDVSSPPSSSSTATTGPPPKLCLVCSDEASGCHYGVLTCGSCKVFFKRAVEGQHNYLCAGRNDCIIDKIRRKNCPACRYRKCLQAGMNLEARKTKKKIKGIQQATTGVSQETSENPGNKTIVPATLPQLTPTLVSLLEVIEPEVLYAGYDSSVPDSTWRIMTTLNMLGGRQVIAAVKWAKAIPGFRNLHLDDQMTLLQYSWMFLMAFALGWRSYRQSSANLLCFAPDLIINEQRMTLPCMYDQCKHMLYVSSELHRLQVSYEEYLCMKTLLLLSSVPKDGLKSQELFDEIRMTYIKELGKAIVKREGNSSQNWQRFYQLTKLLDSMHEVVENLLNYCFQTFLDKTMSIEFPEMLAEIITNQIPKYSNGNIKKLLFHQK
Chain of Vitamin D3 receptor (Homo sapiens) (P11473 whole entry, looked up): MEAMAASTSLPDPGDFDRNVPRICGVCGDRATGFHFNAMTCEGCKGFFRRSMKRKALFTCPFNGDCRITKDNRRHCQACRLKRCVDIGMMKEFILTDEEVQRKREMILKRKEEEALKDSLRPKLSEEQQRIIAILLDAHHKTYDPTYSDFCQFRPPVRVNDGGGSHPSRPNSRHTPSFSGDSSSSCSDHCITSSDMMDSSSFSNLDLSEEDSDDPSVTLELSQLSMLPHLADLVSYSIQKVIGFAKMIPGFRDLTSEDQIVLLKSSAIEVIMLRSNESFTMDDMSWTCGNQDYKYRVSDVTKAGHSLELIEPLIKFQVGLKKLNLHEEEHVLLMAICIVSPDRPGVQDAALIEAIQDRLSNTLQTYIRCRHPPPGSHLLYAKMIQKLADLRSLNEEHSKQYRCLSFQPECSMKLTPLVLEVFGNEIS
Chain of Thyroid hormone receptor beta (Homo sapiens) (P10828 whole entry, looked up): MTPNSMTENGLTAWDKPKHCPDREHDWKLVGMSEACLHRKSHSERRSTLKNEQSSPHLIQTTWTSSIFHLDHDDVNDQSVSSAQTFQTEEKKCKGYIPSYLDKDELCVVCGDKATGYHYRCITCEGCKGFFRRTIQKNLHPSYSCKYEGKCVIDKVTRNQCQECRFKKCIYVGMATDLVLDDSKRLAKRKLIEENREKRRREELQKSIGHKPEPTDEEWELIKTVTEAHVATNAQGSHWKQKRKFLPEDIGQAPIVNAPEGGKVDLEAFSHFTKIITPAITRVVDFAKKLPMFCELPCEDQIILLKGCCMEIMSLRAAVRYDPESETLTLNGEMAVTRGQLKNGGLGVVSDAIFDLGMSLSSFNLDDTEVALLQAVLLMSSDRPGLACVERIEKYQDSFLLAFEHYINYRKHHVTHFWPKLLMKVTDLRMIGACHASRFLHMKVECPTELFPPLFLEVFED
Chain of Retinoic acid receptor RXR-alpha (Homo sapiens) (P19793 whole entry, looked up): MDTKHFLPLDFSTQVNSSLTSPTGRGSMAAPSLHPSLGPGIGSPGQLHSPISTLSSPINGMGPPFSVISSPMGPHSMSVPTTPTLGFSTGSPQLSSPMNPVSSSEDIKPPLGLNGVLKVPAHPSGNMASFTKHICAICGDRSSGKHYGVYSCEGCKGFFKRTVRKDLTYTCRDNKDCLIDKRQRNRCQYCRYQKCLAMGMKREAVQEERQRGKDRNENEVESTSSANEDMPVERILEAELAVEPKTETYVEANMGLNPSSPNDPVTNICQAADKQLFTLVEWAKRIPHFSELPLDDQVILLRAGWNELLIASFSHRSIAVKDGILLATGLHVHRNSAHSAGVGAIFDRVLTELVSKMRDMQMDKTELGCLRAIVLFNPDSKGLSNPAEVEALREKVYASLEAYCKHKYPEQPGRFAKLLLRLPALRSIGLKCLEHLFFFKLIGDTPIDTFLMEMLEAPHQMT
Chain of Peroxisome proliferator-activated receptor delta (Homo sapiens) (Q03181 whole entry, looked up): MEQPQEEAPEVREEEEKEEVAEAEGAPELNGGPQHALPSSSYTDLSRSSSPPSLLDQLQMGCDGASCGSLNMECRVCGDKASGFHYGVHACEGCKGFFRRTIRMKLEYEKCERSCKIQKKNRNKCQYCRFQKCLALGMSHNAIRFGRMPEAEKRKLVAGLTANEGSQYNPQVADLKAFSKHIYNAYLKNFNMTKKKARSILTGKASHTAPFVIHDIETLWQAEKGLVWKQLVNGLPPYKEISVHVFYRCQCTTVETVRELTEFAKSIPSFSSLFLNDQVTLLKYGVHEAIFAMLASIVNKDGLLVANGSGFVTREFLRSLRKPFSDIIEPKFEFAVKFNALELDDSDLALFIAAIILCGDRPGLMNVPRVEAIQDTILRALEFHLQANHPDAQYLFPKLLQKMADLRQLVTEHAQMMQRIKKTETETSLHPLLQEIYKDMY
Chain of Peroxisome proliferator-activated receptor alpha (Homo sapiens) (Q07869 whole entry, looked up): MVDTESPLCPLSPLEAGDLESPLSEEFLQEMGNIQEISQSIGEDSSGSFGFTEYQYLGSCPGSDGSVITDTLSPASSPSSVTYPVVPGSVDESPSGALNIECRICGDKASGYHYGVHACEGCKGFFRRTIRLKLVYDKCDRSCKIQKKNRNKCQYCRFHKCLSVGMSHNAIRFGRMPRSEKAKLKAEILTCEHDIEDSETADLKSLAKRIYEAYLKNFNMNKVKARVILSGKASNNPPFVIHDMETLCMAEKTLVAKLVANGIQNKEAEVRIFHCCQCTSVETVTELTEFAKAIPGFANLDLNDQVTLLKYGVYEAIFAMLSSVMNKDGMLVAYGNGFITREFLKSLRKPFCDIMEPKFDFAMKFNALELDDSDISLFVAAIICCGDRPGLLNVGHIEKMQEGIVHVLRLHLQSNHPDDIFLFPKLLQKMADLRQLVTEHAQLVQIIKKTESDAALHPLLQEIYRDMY

CCOP(=O)(OCC)SCSP(=S)(OCC)OCC
-37.2%: max response [4]
inactive: activation [1] -5.04% | Potency [2] | outcome [3] | Potency [5] | outcome [6] | Potency [7] | max response [9] -11.3% | activity change % (negative = inhibition) [10] -5.46% | activation [11] -1.69% | activation [12] 1.64% | max response [13] -0.113% | Potency [14] | max response [15] -1.01% | max response [16] -5.51% | Potency [17]
-5.91%: max response [8]

O=C(Nc1ccccc1)Nc1cnns1
-10.7%: max response [4]
inactive: Potency [2] | outcome [3] | Potency [5] | outcome [6] | Potency [7] | activity change % (negative = inhibition) [10] 24.1% | activation [11] 2.3% | activation [12] 0.693% | max response [13] 0.0118% | max response [15] -2.01% | max response [16] -16.6% | Potency [17]
1.32%: max response [8]

CC1(C)CC/C(=C\c2ccc(Cl)cc2)C1(O)Cn1cncn1 (stereo not given)
inactive: activation [1] -0.523% | Potency [2] | Potency [5] | outcome [6] | Potency [18] | Potency [7] | max response [9] -37.6% | activity change % (negative = inhibition) [10] -0.512% | activation [19] 7.02% | max response [13] 0.489% | Potency [14] | max response [15] -5.93% | max response [16] -11.5% | Potency [17] | max response [20] 12.5%
5.05%: max response [8]

COc1cc(OC)nc(NC(=O)NS(=O)(=O)c2ncccc2C(F)(F)F)n1
-12.7%: max response [4]
-9.13%: max response [8]
inactive: Potency [2] | outcome [3] | Potency [5] | Potency [18] | Potency [7] | max response [9] 2.48% | activation [11] -1.26% | activation [12] -0.0953% | max response [13] -1.83% | Potency [14] | max response [15] -1.73% | max response [16] -6.81% | Potency [17] | max response [20] 0.924%

O=C(NC(=O)c1c(F)cccc1F)Nc1cc(Cl)c(OC(F)(F)C(F)F)c(Cl)c1
inactive: outcome [3] | Potency [18] | Potency [7] | max response [9] 21.4% | activity change % (negative = inhibition) [10] -14.9% | activation [11] -1.27% | activation [19] 0.0082% | max response [13] -1.91% | Potency [14] | max response [15] -11.1% | max response [16] -28.3% | Potency [17] | max response [20] -0.359%
-11.9%: max response [8]

CCC(C)(C)c1ccc(O)c(C(C)(C)CC)c1
-12.2%: max response [8]
active: Potency [13] 35.5 µM
inactive: activation [1] 5.63% | outcome [3] | outcome [6] | max response [9] 0.417% | activation [11] -0.913% | activation [19] -1.01% | Potency [14] | max response [15] -16.3% | max response [16] -2.63% | max response [20] 3.81%
-2.29%: max response [4]
